System: EPHA8
Conditions: concentration: 1 μM,replicates: in singlicate; n = 1
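Further: KINOMEscan kinase panel screen.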

Row | Structure (SMILES) | %Inh
1 | CS(=O)(=O)c1cccc(CNc2nc(Nc3ccc4c(c3)[C@@H]3C[C@@H]4CNC3=O)ncc2C(F)(F)F)c1 | 0%
2 | CSc1nccc(-c2c(-c3ccc(F)cc3)ncn2CCCN2CCOCC2)n1.Cl [SB-217146] | 0%
3 | O=C1NCCc2[nH]c(-c3ccncc3)cc21 | 0%
4 | FC(F)(F)c1cc(Br)cc(Nc2nccc(-c3cnn4ncccc34)n2)c1 [GW810578] | 0%
5 | CN(c1ccc2c(c1)nc(NCc1ccc(F)cc1)n2C)c1ccnc(Nc2ccc(CS(C)(=O)=O)cc2)n1.Cl [GW813244] | 49%
6 | Cc1ccc(CC(=O)N2CCc3cc(-c4cn(C)c5ncnc(N)c45)ccc32)cc1 [GSK2634758] | 13%
7 | O=C(NCC1CC1)c1ccc(-c2cc(C(=O)NC3CC3)ccc2F)cc1 [GW810445] | 3%
8 | CCn1c(-c2nonc2N)nc2cncc(Br)c21 [SB-738004] | 0%
9 | CN1CCN(CCCNc2nccc(-c3c(-c4ccc(F)cc4)nn4cc(C(N)=O)ccc34)n2)CC1 [GW622475] | 26%
10 | O=C(NOCC1CC1)c1cc(Br)c(F)c(F)c1Nc1ccc(I)cc1Cl | 0%
11 | Cc1n[nH]c2cc(Nc3ccnc(Nc4cccc(CN5CCOCC5)c4)n3)ccc12 [GW682569] | 9%
12 | C[C@@H]1CCN(C(=O)N2CCCC2)C[C@@H]1N(C)c1ncnc2[nH]ccc12 | 0%
13 | CS(=O)c1ccc(-c2coc3ccc(-c4n[nH]c(=O)o4)cc23)cc1 (stereo not shown) | 0%
14 | CC(C(=O)NC1CCN(c2ccnc(Nc3ccc(F)cc3)n2)C1)c1ccc(Cl)cc1 (stereo not shown) [GSK1379713] | 14%
15 | COC(=O)Nc1nc2cc(Oc3ccc(NC(=O)Nc4cc(C(F)(F)F)ccc4Cl)cc3)ccc2[nH]1.Cl [GW697465] | 99.7%
16 | Cn1ccc2ncnc(Oc3ccc(NC(=O)Nc4cccc(C(F)(F)F)c4)c(F)c3)c21 | 98.8%
17 | O=c1[nH]cc(-c2ccc(O)cc2)c2sc(-c3ccncc3)cc12 [GSK1033723] | 2%
18 | Cc1ccc2c(-c3ccnc(Nc4ccc(C(F)(F)F)cc4)n3)cnn2n1 [GW819776] | 6%
19 | CN1CCN(CCNc2nc3cc(Oc4ccc(NC(=O)Nc5cc(C(F)(F)F)ccc5F)cc4)ccc3[nH]2)CC1.Cl.Cl [GW768504] | 23%

Row | Structure (SMILES) | %Inh
20 | Cc1ccc(C(=O)Nc2ccc(Oc3ccc4nc(NC(=O)C5CC5)cn4c3)c(F)c2)c(=O)n1-c1ccccc1 | 99.8%
21 | Nc1nccc(-c2ccc3c(N)n[nH]c3c2)n1 [GSK1034945] | 13%
22 | COc1cccc(CNC(=O)NC2CCN(c3ccnc(Nc4cc(OC)c(OC)c(OC)c4)n3)C2)c1 (stereo not shown) [GSK1379765] | 13%
23 | Cn1ccc2ncnc(Oc3ccc(NC(=O)Nc4cccc(C(F)(F)F)c4)c(Cl)c3)c21 | 99.5%
24 | CCNCC(Cc1ccccc1)NC(=O)c1cc(Br)c(-c2ccnc3[nH]ccc23)s1.Cl.Cl (stereo not shown) [GSK1383280] | 26%
25 | Cc1cccc(-c2nc(Nc3ccncc3)c3sccc3n2)n1 [GW869641] | 2%
26 | Cn1ccc2ncnc(Oc3ccc(NC(=O)Nc4cc(C(C)(C)C)on4)c(Cl)c3)c21 | 98.9%
27 | COc1cc2ncn(-c3cc(OCC4CCCCC4)c(C(N)=O)s3)c2cc1OC [GSK204559] | 29%
28 | CCn1c(-c2nonc2N)nc2cncc(CNC3CCNCC3)c21.Cl [SB-747651] | 0%
29 | O=C(Nc1cccc(C(F)(F)F)c1)c1cccc(Oc2ccc3nccn3n2)c1 | 27%
30 | COC(=O)c1cccc(NC(=O)NC2CCN(c3ccnc(Nc4cc(OC)c(OC)c(OC)c4)n3)C2)c1 (stereo not shown) [GSK1379767] | 7%
31 | Cn1cc(-c2cccc3c(N)c(C(N)=O)nnc23)cn1 | 13%
32 | CCN1CCN(CCCC(=O)Nc2n[nH]c3nc(-c4ccc(O)cc4)c(Br)cc23)CC1 [SB-731579] | 0%
33 | COc1cccc(OC)c1C(=O)Nc1cccc(-c2nn3ccccc3c2-c2ccnc(Nc3cccc(F)c3)n2)c1 [GSK361065] | 17%
34 | Cl.Cl.NC[C@H](CC1CCCCC1)NC(=O)c1ccc(-c2ccnc3[nH]ccc23)s1 [GSK1581428] | 36%
35 | COc1cc2c(Nc3ccc(NC(=O)c4ccccc4)cc3)ncnc2cc1OCCCN1CCOCC1 [GSK301329] | 12%
36 | CC(=O)Nc1ccc(-c2cc3ncnc(SCC(=O)O)c3s2)cc1 | 0%
37 | C[C@@H]1CNc2c(sc3ccc4nc(-c5ccc(O)cc5)ccc4c23)C(=O)N1 | 0%
